Common to all, as to assay: NCI-60 one-dose screen, 48 h (100 = growth as untreated, 0 = no growth, -100 = all killed)
Common to all, as to conditions: 10 µM unless noted

Test [1] relates to T-47D breast.
Test [2] concerns BT-549 breast.
Test [3] relates to MDA-MB-435 melanoma.
Test [4] has as its system SW-620 colon.
Test [5] deals with MCF7 breast.
In test [6] the test system is HCT-116 colon.
Test [7] concerns HCC-2998 colon.
Test [8] deals with KM12 colon.

Compounds without any hit were thinned out: in the full panel of roughly 83,000, 20% have a hit.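 Single-dose data. Exposure time 48 hours. Values below 10 considered active.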 Values without a mark were called inactive. Calls of active or inactive are those of the source.

Consider `Cc1ccc(C2=NNC(c3sc(Cl)nc3Cl)C2)cc1` (configuration not stated), for which the growth in test [1] was 56.1%; in test [2], 98%; in test [3], 104%; in test [4], 72.1%; in test [5], 65.9%; in test [6], 74.7%. Moreover, the growth in test [7] is 92.8%; in test [8] it was 99.5%.
Turning to `CC(=O)Nc1ccc(C(=O)COc2cccc(/C=C3\CCc4ccccc4C3=O)c2)cc1`, the growth in test [1] is 67.9%; in test [2], 66%; in test [3], 85.8%; in test [4], 47%; in test [5], 19.6%; in test [6], 81%. The results for the growth in test [7] and in test [8] were 93.7% and 91%, respectively.
Regarding `O=C1C(=O)/C(=C/c2ccccc2)CCCCCC/C1=C/c1ccccc1`, the growth in test [1] was 47.6%; in test [2], 16.4%; in test [3] it was -41.8% (active); in test [4], -19.1% (active); in test [5], 6.04% (active); in test [6], -23.7% (active). Besides, the growth in test [7] was -22.3% (active); in test [8], -23.6% (active).
On to `CC1Cc2ccccc2N1C(=O)c1ccc(C(=O)c2ccccc2)cc1` (configuration not stated), for which the growth is 91.4% in test [1]; 84% in test [2]; 89.1% in test [3]; 95.1% in test [4]; 103% in test [5]; 81.1% in test [6]. Also, the growth in test [7] was 127%; in test [8], 101%.
`CC(C)C[C@H](NC(=O)/C=C/Cn1ccc2ccccc2c1=O)B(O)O`: the growth was 17.6% in test [1]; 27.9% in test [2]; -44.3% (active) in test [3]; 24.6% in test [4]; 26.5% in test [5]; 16.2% in test [6]. The growth in test [7] was 62.5%; in test [8], 37.8%.
Consider `C[C@H]1C(=O)N2c3ccccc3[C@@]3(O)C[C@@H](n4cnc5ccccc5c4=O)C(=O)N1[C@@H]23`, for which the growth in test [1] was 99.1%; in test [2] it was 103%; in test [3] it was 109%; in test [4] it was 107%; in test [5], 98.9%; in test [6], 93.8%. Also, the growth in test [7] was 98.5%; in test [8], 113%.
For the compound `O=C1OC2(c3ccccc31)c1ccccc1-c1ccccc12`, the growth is 90.1% in test [1]; 82.7% in test [2]; -26.9% (active) in test [3]; 78.4% in test [4]; 52.4% in test [5]; 54.4% in test [6]. In addition, the growth in test [7] is 88.4%; in test [8], 51.6%.
Consider `O=C1CSC(c2ccccc2Cl)N1c1nnc(Cn2nnc3ccccc32)o1` (configuration not stated), for which the growth in test [1] is 50.5%; in test [2], 98.9%; in test [3], 93.4%; in test [4], 93.2%; in test [5] it was 86.8%; in test [6] it was 60.1%. In addition, the figures for the growth in test [7] and in test [8] were 86.4% and 77.1%, respectively.
With `CCOC(=O)Nc1ccc2c3c(cccc13)-c1ccccc1-2`, the growth in test [1] was 58.7%; in test [2], 26.1%; in test [3], -9.66% (active); in test [4] it was 14.9%; in test [5] it was 15.8%; in test [6] it was 16.6%. In addition, the growth was 41.2% in test [7] and 18.3% in test [8].
As for `COC(=O)C1(NC(=O)CNC(=O)OCc2ccccc2)CCCC1`, the growth in test [1] is 113%; in test [2], 99.1%; in test [3], 106%; in test [4], 104%; in test [5], 93.9%; in test [6] it was 99.9%. Also, the growth in test [7] and in test [8] was 108% throughout.
Take `CSc1nc2nc3c(c(-c4ccc(C)cc4)c2c(=O)[nH]1)CN(C)C/C3=C\c1ccc(C)cc1`: the growth in test [1] is 103%; in test [2], 114%; in test [3], 91.8%; in test [4] it was 103%; in test [5], 87%; in test [6] it was 101%. Moreover, the growth in test [7] is 96.5%; in test [8], 101%.
As for `CCOc1nc(-c2ccco2)n2nc(-c3ccco3)cc2n1`, the growth in test [1] was 84%; in test [2], 119%; in test [3] it was 114%; in test [4] it was 107%; in test [5] it was 39.8%; in test [6], 108%. The growth in test [7] was 123%; in test [8], 91.7%.
Turning to `COc1cc(/C=C/C(=O)C(C(=O)/C=C/c2ccc(OC(=O)CCNC34CC5CC(CC(C5)C3)C4)c(OC)c2)C(=O)CCNC23CC4CC(CC(C4)C2)C3)ccc1OC(=O)CCNC12CC3CC(CC(C3)C1)C2` (configuration not stated), the growth was 41.6% in test [1]; -24.2% (active) in test [2]; -29.9% (active) in test [3]; -22.7% (active) in test [4]; 14.4% in test [5]; -48.8% (active) in test [6]. Moreover, the growth was -48% (active) in test [7] and -5.8% (active) in test [8].
Regarding `Cn1cnc([N+](=O)[O-])c1Sc1nc(N)nc2nc[nH]c12`, the growth in test [1] is 47.2%; in test [2] it was 43.4%; in test [3] it was 25%; in test [4], 50.7%; in test [5], 15.1%; in test [6], 23%. The growth in test [7] was 19.6%; in test [8] it was 23.5%.

The values are drawn from PubChem BioAssay (NCI).
